Bioassay records: PubChem, National Center for Advancing Translational Sciences (NCATS)
Most compounds without a hit are left out; they make up all but 19% or so of the library.
DT40 TDP1 CPT – growth inhibition of DT40 Tdp1-/-;hTDP1 cells with camptothecin (screen for TDP1 inhibitors); Potency, µM (series often up to 46.2 µM), for the others: at the highest dose activity change, negative = growth inhibition, hits mostly inhibitors; chicken DT40 Tdp1-/-;hTDP1 cells + 20 nM CPT, ATP luminescence, 48 h; hit rate 12% among 420,000; also: potency is read from the fitted curve at half-maximal effect; nearly all actives have a fitted effect of over 55% in size
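Cell growth measured by CellTiter-Glo luminescence after a minimum 48 h, 37 C compound exposure with 20 nM CPT in Tdp1-knockout DT40 cells stably expressing hTDP1, seeded 400/well; qHTS titration format.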
TDP1 block – inhibitors of human tyrosyl-DNA phosphodiesterase TDP1 | hit rate 0.28% among 350,000 | Potency, µM (series often up to 130 µM), without a hit: at the highest dose activity change, negative = inhibition, most hits filed as inhibitors | AID 485290 | recombinant TDP1, AlphaScreen DNA substrate cleavage; also: potency is read from the fitted curve at half-maximal effect; nearly all actives have a fitted effect of over 40% in size
Target sequence (Q9NUW8 whole entry, looked up): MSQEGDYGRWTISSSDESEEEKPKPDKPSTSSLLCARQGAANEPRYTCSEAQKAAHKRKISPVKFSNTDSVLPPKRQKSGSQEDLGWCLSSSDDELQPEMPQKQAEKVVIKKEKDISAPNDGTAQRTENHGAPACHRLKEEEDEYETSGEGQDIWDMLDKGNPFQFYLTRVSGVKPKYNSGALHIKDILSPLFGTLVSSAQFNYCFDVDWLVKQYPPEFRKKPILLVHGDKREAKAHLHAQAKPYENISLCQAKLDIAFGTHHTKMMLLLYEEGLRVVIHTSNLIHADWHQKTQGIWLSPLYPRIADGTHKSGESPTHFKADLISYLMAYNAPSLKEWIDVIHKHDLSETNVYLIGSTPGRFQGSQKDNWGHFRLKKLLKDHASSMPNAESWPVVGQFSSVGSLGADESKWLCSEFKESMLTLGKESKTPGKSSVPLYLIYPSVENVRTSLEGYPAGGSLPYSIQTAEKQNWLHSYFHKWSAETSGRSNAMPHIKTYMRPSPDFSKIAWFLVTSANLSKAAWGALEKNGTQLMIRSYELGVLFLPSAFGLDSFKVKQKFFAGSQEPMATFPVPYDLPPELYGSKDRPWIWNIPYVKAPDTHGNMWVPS
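Enzyme-compound mixtures sat 15 min at room temperature, followed by a 5 min reaction with 15 nM final substrate and 10 min with AlphaScreen beads. Recombinant human Tdp1 was used at 1 nM final.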
IL-1B inflam inh – blocks inflammasome-driven IL-1 beta release; THP-1 LPS/ATP IL-1B secretion, AlphaLISA, 16 h; active compounds read low; activity change, % at 57.5 µM; hit rate 4.7% among 360,000; AID 743279; in the data active = activity change below about -50%; inconclusive = mostly about -30% to -49%
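THP-1 cells pretreated 1 hr with compounds (up to 57.5 uM final), then stimulated with LPS (250 ng/mL final) plus ATP (1.25 mM final); secreted IL-1B measured by AlphaLISA after 16 hr, decreased signal indicating inhibition.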
Giardia kill – kills Giardia lamblia; Giardia lamblia trophozoite viability; activity change, % at 7.66 µM, hits read low; hit rate 0.15% among 340,000; AID 540267; in the data active = activity change below about -80%; inconclusive = between about -30% and that limit;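 also: parasites exposed to compound for two days anaerobically before the ATP read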
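Media and compound were dispensed first, then trophozoites at 100 cells/well; plates sat 48 hrs at 37 deg C without oxygen before ATP luminescence reagent was added and read after 15-30 min at room temperature.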
TDP1 cell noCPT – qHTS for Inhibitors of human tyrosyl-DNA phosphodiesterase 1 (TDP1): qHTS in cells in absence of CPT | hit rate 15% among 420,000 | Potency, µM (titrated, usually from 46.2 µM), for the others: at the highest dose activity change, negative = growth inhibition, usual class: inhibitors | DT40 Tdp1-/- hTDP1 cells, no CPT, ATP luminescence, 48 h; also: potency is read from the fitted curve at half-maximal effect; nearly all actives have a fitted effect of over 55% in size
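Seeded 400 DT40-hTDP1 cells/well (vehicle DMSO, no 20 nM CPT); pinned compounds; ≥48 hr at 37 °C; CellTiter-Glo luminescence as viability measure.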
ELG1 repair inh – ELG1-dependent DNA repair inhibition. HEK293T ELG1-luciferase reporter, luminescence, 16 h; DNA damage induced by 5-fluorouridine. Potency, µM (doses to about 46.1 µM), inactives show at the highest dose activity change, negative = inhibition, actives largely listed as inhibitors. hit rate 2.3% among 330,000; also: potency is read from the fitted curve at half-maximal effect; nearly all actives have a fitted effect of over 55% in size
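Luminescence from the luciferase reporter, measured 30 min after ONE-Glo reagent at room temperature, was the read-out. Beforehand, 2,000 cells per well were exposed for 16 hr at 37 °C to 5-fluorouridine together with compound or vehicle.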
* marks the source's active call; other numbers are inactive results; ? = inconclusive; / = not tested or not shown; [ ] = dose if it differs, or a comment. Unless noted, calls follow the shape of the dose curve; as a rule, active = well fitted curve in the direction sought with a large enough effect; inconclusive = small, poorly fitted or top-dose-only effect, or another doubt; inactive = no such curve, though single readings can be large; an effect the other way counts as inactive or inconclusive. % is scaled to controls: 0 for no effect and ±100 for the full control effect.

SMILES	DT40 TDP1 CPT	TDP1 block	IL-1B inflam inh	Giardia kill	TDP1 cell noCPT	ELG1 repair inh
Cc1nc2nc(SCC(=O)NCCCN3CCCC3)nn2c(C)c1Cc1ccccc1Cl	?	5%[0.0935 µM]	-54*	-2	?	?
CCOc1ccc(Nc2nc(N)nc(CSC(=S)N3CCOCC3)n2)cc1	?	7%	?	-30	21µM*	?
O=c1c2ccccc2nc2c3ccccc3c(NCc3cccnc3)nn12	6%	6%	-4	-3	6%	?
COc1ccc(CCNC(=O)CSc2nnc(-c3cccc(C)c3)o2)cc1OC	-24%	6%	-18	-2	-2%	?
CC(C)(C)NC(=O)CSc1nc2cccnc2n1C1CCCCC1	?	2%	28	23	?	2%
O=C(NCc1ccccc1Cl)C1CCN(S(=O)(=O)c2ccc(N3CCCC3=O)cc2)CC1	16µM*	1%	-16	7	?	14%
COC(=O)c1ccc(C2NCCc3cc(OC)c(OC)cc32)cc1 (centres undefined)	-12%	/	-3	1	?	2%
O=C(O)CCNC(=O)C12CC3CC(CC(C3)C1)C2	2%	2%	0	13	0%	7%
Cn1cnnc1SCC(=O)Nc1cc(C(=O)O)cc(C(=O)O)c1	-16%	-7%	/	/	0%	/
CCOc1ccc(NS(=O)(=O)c2cc(NC(=O)C3CC3)ccc2C)cc1Br	?	1%	-71*	1	21µM*	-4%
COc1ccc(CNC(=O)C(C)OC(=O)CCN2C(=O)C3CC=CCC3C2=O)cc1 (centres undefined)	3%	-4%	3	7	-2%	21%
O=C(CN1C(=O)COc2ccc(S(=O)(=O)N3CCCCC3)cc21)NCc1ccccc1Cl	-10%	0%	?	-9	1%	-4%
COc1ccc(CC(=O)Nc2ccc(N3CCOCC3)cc2)cc1S(=O)(=O)N1CCOCC1	3%	1%	24	7	24%	11%
Cc1ccc(C)c(N2CCN(S(=O)(=O)c3c(C)[nH]c(C)c3C(=O)N3CCCCC3)CC2)c1	?	9%	-9	-4	?	?
COc1ccccc1C(CCN(Cc1ccccc1)C(C)=O)c1ccco1 (centres undefined)	?	12%	-17	-10	16µM*	?
COc1cc(NS(=O)(=O)c2ccc(N/C=C\C(=O)c3ccc(F)cc3)cc2)nc(OC)n1	3%	0%	33	-11	-7%	?
COCCCNC(=O)C(=O)Nc1ccc2c(c1)N(S(=O)(=O)c1cccs1)CCC2	0.65µM*	0%	19	4	0.58µM*	20%
C[C@H](O)CO[C@H]1[C@H]2O[C@H]3[C@H](O)[C@@H](O)[C@@H](O[C@H]4[C@H](O)[C@@H](O)[C@@H](O[C@H]5[C@H](O)[C@@H](O)[C@@H](O[C@H]6[C@H](O)[C@@H](OC[C@H](C)O)[C@@H](O[C@H]7[C@H](O)[C@@H](OC[C@H](C)O)[C@@H](O[C@H]8[C@H](O)[C@@H](O)[C@@H](O[C@@H]([C@@H]1O)[C@@H](CO)O2)O[C@@H]8CO)O[C@@H]7CO)O[C@@H]6CO)O[C@@H]5CO)O[C@@H]4CO)O[C@@H]3CO	-7%	6%[56.1 µM]	/	/	-5%	/
O=C1CC(NCc2ccc(F)cc2)C(=O)N1c1ccccc1 (centres undefined)	-10%	6%	-11	-11	0%	-12%
C=C(C)CNC(=O)c1ccc2nc(Cc3ccc(OC)cc3)oc2c1	?	/	-1	0	?	?
O=C(CSc1ccccc1)Nc1nccs1	26%	0%	11	-24	-15%	?
O=C(Nc1cccc(C(F)(F)F)c1)C1CC(=O)N(Cc2ccco2)C1 (centres undefined)	0%	/	14	/	-15%	/
CCc1cc(C(=O)NCCN2Cc3ccccc3OC(c3ccsc3)C2)n(C)n1 (centres undefined)	?	/	/	/	21µM*	/
O=C(NNC(=S)Nc1ccc(Cl)c(Cl)c1)c1ccccn1	2.9µM*	3%	101	16	1.5µM*	27%
N#C/C(=C\c1cccc([N+](=O)[O-])c1)C(=O)NCc1ccc(Cl)cc1	5.8µM*	-3%	-108*	-1	12µM*	?
SMILES	DT40 TDP1 CPT	TDP1 block	IL-1B inflam inh	Giardia kill	TDP1 cell noCPT	ELG1 repair inh
O=C(NC1CCCCC1)c1ccc(-c2cn[nH]c2)c2ccoc12	23µM*	/	-10	/	16µM*	/
COc1ccc(-c2csc(-c3ccc(O)cc3)n2)cc1	7.3µM*	-3%	19	7	6.5µM*	?
Cc1nc2c(-c3ccc(F)cc3)c(C)nn2c(C)c1CCC(=O)Nc1ccccc1	?	/	-12	11	?	-11%
CCCCN(C)S(=O)(=O)c1cc2c(cc1Br)CCN2C(=O)C1CC1	4.1µM*	/	1	-5	3.7µM*	/
S=c1[nH]c(-c2ccc(Br)cc2)cn1CCc1ccccc1	2%	3%	18	8	1%	2%
CCN(C(=O)Cc1nc(-c2ccc(OC)cc2)no1)c1cccc(Cl)c1	?	-5%	/	/	16µM*	/
O=C(NNC(=S)NC(=O)c1ccccc1[N+](=O)[O-])c1ccccc1O	?	9%	25	-6	18µM*	-6%
NS(=O)(=O)c1ccc(CNC(=O)c2cc(=O)c3ccccc3o2)cc1	-12%	/	9	-6	?	-3%
CCN(CC)S(=O)(=O)c1ccc(NC2c3ccccc3C(=O)N2Cc2ccco2)cc1 (centres undefined)	21µM*	5%	-24	14	12µM*	?
C=C(C(=O)c1ccccc1)C(c1ccccc1)C(C)C(=O)c1ccccc1 (centres undefined)	?	3%	-97*	-9	?	?
Cc1ccc2c(c1)N(C(=O)N1CCC(C(=O)NC3CCCCCC3)CC1)CCO2	-10%	1%	/	/	?	/
Cc1noc(C)c1COc1ccc(C(=O)Nc2ccccn2)cc1	?	4%[56.1 µM]	-15	?	-2%	?
COC(=O)c1ccccc1NC(=O)N1CCN(Cc2ccco2)CC1	-1%	8%	3	?	-9%	-2%
CCN1CCN(C(=O)c2ccc(CSc3ccc(C)cc3)cc2)CC1	?	-5%	-54*	12	13µM*	-2%
